The nature of experiment [1]: liver-stage malaria parasite growth inhibition, primary screen, cell-based, HepG2, luciferase luminescence, HepG2 viability (AID 624349).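 Note: 100% = mean of DMSO negative control wells on the same plate.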 Conditions: P. berghei liver stage in HepG2, luciferase luminescence, concentration not given here; parasite load remaining: stronger effect = lower value; viability: measured here: HepG2 viability without parasites.
The nature of experiment [2]: stimulators of nuclear beta-catenin in C2C12, primary screen, imaging, WNT3A-conditioned medium, mouse C2C12, NPC library (AID 1117326; in the data active = nuclear beta-catenin stimulation mostly above about 4.2%, no sharp cut-off; inactive = mostly below about 10%). Conditions: stronger effect = higher value.
A short description of experiment [3]: stimulators of insulin release from INS-1E, primary screen, cell-based, 5 mM glucose, NPC library (AID 1117329;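 active = compound raises insulin release from rat beta cells at 5 mM glucose, no numeric limit stated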). Conditions: rat INS-1E insulin secretion, at 10 µM, stronger effect = higher value.
Experiment [4] is described as follows: growth inhibition of GSK3B-pretreated HCT116 cells – cell-based, CellTiter-Glo, 0.2 to 20 µM (AID 1117336;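 active = compounds lowering colon cancer cell viability after pretreatment blocking the GSK3B kinase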). Conditions: HCT116 viability after GSK3B inhibitor, at 20 µM, stronger effect = higher value. For orientation: In ATP-based viability assays light output follows the ATP content of the culture.
Experiment [5] is described as follows: inhibition of endothelial tube formation, primary screen, imaging, VEGF stimulated, CD31 staining, tube area, NPC library (AID 1117340;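 active = compound that reduces growth-factor-driven endothelial tube area in a mixed cell culture, no cutoff stated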). Conditions: VEGF-stimulated ADSC/ECFC co-culture, at 10 µM, stronger effect = higher value.
Experiment [6] in a line: glucagon-like peptide 1 release enhancers, primary assay, NCI-H716 cell line, NPC library (AID 1117341;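 active = compound raises GLP1 secretion from the human gut endocrine cells, with no numeric limit stated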). Conditions: NCI-H716 cells, at 10 µM, stronger effect = higher value.
Experiment [7] in a line: HCT116 colon cancer cell growth inhibition, primary screen, CellTiter-Glo luminescence, NPC library (AID 1117342;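 active = compounds that lower survival of HCT116 colon cancer cells in the luminescence readout, no numeric limit stated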). Conditions: at 20 µM (top of the series).
A short description of experiment [8]: CellTiter-Glo luminescent readout of SW480 viability loss, NPC library primary (AID 1117343;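 active = compounds that lower viability of the colon cancer cells in the luminescence readout, with no numeric limit stated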). Conditions: CellTiter-Glo luminescence; at 20 µM (top of the series).
Experiment [9] can be described thus: decreased DLD-1 cellular survival, CellTiter-Glo luminescent readout, NPC compound collection, primary HTS (AID 1117346;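 active = compounds that lower survival of DLD-1 colon cancer cells in the luminescence readout, no cutoff given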). Conditions: DLD-1 viability, CellTiter-Glo luminescence; at 20 µM (top of the series).
Experiment [10] deals with 6-phosphogluconate dehydrogenase, decarboxylating (Homo sapiens) (UniProt P52209). Briefly: 6PGD enzyme inhibitors, primary screen, biochemical, human, recombinant enzyme, NADPH absorbance (AID 1159550;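 active = at least 20% inhibition of 6-phosphogluconate dehydrogenase activity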). Conditions: recombinant 6PGD, NADPH absorbance 341 nm; at 10 µM; stronger effect = higher value.
Chain of 6-phosphogluconate dehydrogenase, decarboxylating (Homo sapiens) (P52209 whole entry, looked up): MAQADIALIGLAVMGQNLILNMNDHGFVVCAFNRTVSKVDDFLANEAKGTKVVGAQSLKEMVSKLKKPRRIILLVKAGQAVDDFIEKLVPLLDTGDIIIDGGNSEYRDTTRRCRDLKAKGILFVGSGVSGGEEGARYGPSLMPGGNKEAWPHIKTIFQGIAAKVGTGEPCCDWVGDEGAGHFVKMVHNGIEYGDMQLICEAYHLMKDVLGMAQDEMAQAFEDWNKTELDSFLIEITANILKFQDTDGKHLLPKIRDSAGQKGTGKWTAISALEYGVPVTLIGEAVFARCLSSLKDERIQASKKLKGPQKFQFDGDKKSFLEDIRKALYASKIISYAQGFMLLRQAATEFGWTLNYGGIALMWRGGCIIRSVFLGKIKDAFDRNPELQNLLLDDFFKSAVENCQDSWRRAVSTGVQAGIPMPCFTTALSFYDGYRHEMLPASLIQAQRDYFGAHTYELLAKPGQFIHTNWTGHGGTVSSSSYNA

The source of these data is PubChem BioAssay.

Several values for one entry are separate records, joined by “and”; a condition that tells them apart may be missing. Equal values may be shown once. Activity calls are given as the source filed them. Cut-off read from the data, not from the text of the source, unless noted: active = parasite load remaining mostly below about 12% (no sharp cut-off); inactive = mostly above about 10%.

The viability is a read-out of living cells in per cent, often relative to untreated cells. What is called inhibition is the change of the read-out against control, counted positive when it falls. As for `CCN1CCN(C(=O)N[C@@H](C(=O)N[C@@H]2C(=O)N3C(C(=O)O)=C(CSc4nnnn4C)CS[C@H]23)c2ccc(O)cc2)C(=O)C1=O`, the parasite load remaining in [1] was 48.8% (inactive) and 79.5% (inactive) and 21.1% (inactive). Besides, the viability in experiment [1] is 114% and 80.3% and 69%. For the same molecule, the nuclear beta-catenin stimulation in experiment [2] (at 10 µM) is -0.5% (inactive); in experiment [2] (stimulation, at 2 µM) it was -1.5%. The insulin secretion stimulation in [3] was 1.3% (inactive). Further, in experiment [4], the viability decrease is 6.1% (inactive). The tube area decrease in [5] is -32.8% (inactive). Moreover, the GLP1 secretion stimulation in experiment [6] was 5.2% (inactive). In experiment [7], the inhibition of viability is -2.2% (inactive). Besides, the viability decrease (inhibition) was 8.6% (inactive) in experiment [8] and 3.3% (inactive) in [9]. Also, in experiment [10], the inhibition was 16.7% (inactive).

On to `O=c1cc[nH]c(=S)[nH]1`, for which, in experiment [1], the parasite load remaining is 64% (inactive). The viability in experiment [1] came out at 87.2%. Moreover, the nuclear beta-catenin stimulation in experiment [2] (at 10 µM) was -0.3% (inactive); in [2] (stimulation, at 2 µM), 1.5%. Moreover, in experiment [3], the insulin secretion stimulation was -0.7% (inactive). Further, in experiment [4], the viability decrease is -5.7% (inactive). For the same molecule, in experiment [5], the tube area decrease is 11.6% (inactive). In addition, the GLP1 secretion stimulation in [6] was -6.9% (inactive). The inhibition of viability in experiment [7] is 1.83% (inactive). In addition, the viability decrease (inhibition) was -9.6% (inactive) in [8] and -8.5% (inactive) in experiment [9]. Besides, the inhibition in experiment [10] was 13.5% (inactive).

Turning to `CN(C)CCc1c[nH]c2ccc(CS(=O)(=O)N3CCCC3)cc12`, the parasite load remaining in [1] is 135% (inactive). The viability in experiment [1] amounted to 87.9%. The nuclear beta-catenin stimulation was 1.7% (inactive) in [2] (at 10 µM) and 1.6% in experiment [2] (stimulation, at 2 µM). Further, the insulin secretion stimulation in experiment [3] is 2.7% (inactive). The viability decrease in [4] is -11% (inactive). The tube area decrease in [5] was 8.7% (inactive). For the same molecule, in experiment [6], the GLP1 secretion stimulation is 1.2% (inactive). The inhibition of viability in experiment [7] was 1.33% (inactive). In addition, the viability decrease (inhibition) is 28.9% (inactive) in experiment [8] and -7.1% (inactive) in experiment [9]. Also, the inhibition in [10] is -1.67% (inactive).

In the case of `CCN(CC)CCOc1ccc(/C(=C(\Cl)c2ccccc2)c2ccccc2)cc1`, the parasite load remaining in experiment [1] was 16% (inactive) and 5.06% (inactive). In addition, the viability in [1] is 73.6% and 90.4%. In addition, the nuclear beta-catenin stimulation is 40.9% (active) in experiment [2] (at 10 µM) and 12.4% in experiment [2] (stimulation, at 2 µM). In addition, in [3], the insulin secretion stimulation was 3.6% (inactive). The viability decrease in experiment [4] was 102% (active). For the same molecule, in experiment [5], the tube area decrease is 110% (active). Also, the GLP1 secretion stimulation in experiment [6] was 22.8% (active). In experiment [7], the inhibition of viability is 102% (active). Besides, the viability decrease (inhibition) in experiment [8] was 124% (active); in experiment [9] it was 103% (active). Besides, the inhibition in experiment [10] is -19.7% (inactive).

Turning to `C[C@]12CCC(=O)C=C1C=C[C@@H]1[C@@H]2CC[C@@]2(C)[C@H]1CC[C@@]21CCC(=O)O1`, the parasite load remaining in [1] is 17.5% (inactive). In addition, the viability in experiment [1] was found to be 73%. In addition, the nuclear beta-catenin stimulation is 2.7% (inactive) in [2] (at 10 µM) and 1.9% in [2] (stimulation, at 2 µM). Besides, the insulin secretion stimulation in experiment [3] is -2.6% (inactive). Besides, the viability decrease in experiment [4] was 22.8% (inactive). Moreover, in [5], the tube area decrease was 9% (inactive). In [6], the GLP1 secretion stimulation is 3.3% (inactive). Further, the inhibition of viability in experiment [7] is 33.6% (inactive). For the same molecule, the values for the viability decrease (inhibition) in [8] and in experiment [9] were 60.5% (active) and 11.5% (inactive), respectively. The inhibition in experiment [10] was -1.14% (inactive).

In the case of `C=CCc1ccc(O)c(OC)c1`, in experiment [1], the parasite load remaining was 91.2% (inactive) and 49.1% (inactive). The viability in experiment [1] is 77.2% and 96.4%. The nuclear beta-catenin stimulation in experiment [2] (at 10 µM) was 1.1% (inactive); in experiment [2] (stimulation, at 2 µM), 4.6%. The insulin secretion stimulation in experiment [3] was 4.7% (inactive). Also, the viability decrease in experiment [4] was 22.5% (inactive). Further, in [5], the tube area decrease is -3.7% (inactive). For the same molecule, in experiment [6], the GLP1 secretion stimulation was 2.4% (inactive). Moreover, the inhibition of viability in experiment [7] was 3.77% (inactive). Moreover, the results for the viability decrease (inhibition) in experiment [8] and in experiment [9] were -11.7% (inactive) and -4.6% (inactive), respectively. Moreover, the inhibition in experiment [10] was -3.83% (inactive).

As for `CCCCCCOc1ccccc1C(N)=O`, the parasite load remaining in experiment [1] is 151% (inactive). In [1], the viability stood at 88.6%. The nuclear beta-catenin stimulation in [2] (at 10 µM) was 2.2% (inactive); in experiment [2] (stimulation, at 2 µM), -1%. Besides, the insulin secretion stimulation in experiment [3] is -0.6% (inactive). Moreover, in [4], the viability decrease is -31.8% (inactive). Further, in [5], the tube area decrease was -2.6% (inactive). In addition, the GLP1 secretion stimulation in experiment [6] is -2.8% (inactive). Also, the inhibition of viability in [7] was 19.5% (inactive). Moreover, the viability decrease (inhibition) was 36.2% (inactive) in [8] and 11.6% (inactive) in experiment [9]. Also, the inhibition in experiment [10] was -1.25% (inactive).

For `COC(=O)N/N=C/c1c[n+]([O-])c2ccccc2[n+]1[O-]`, the parasite load remaining in experiment [1] was 174% (inactive) and 86.3% (inactive) and 64.3% (inactive). For the same molecule, in [1], the viability was 93.9% and 108% and 125%. In addition, the nuclear beta-catenin stimulation in experiment [2] (at 10 µM) is 1.7% (inactive); in experiment [2] (stimulation, at 2 µM) it was 5.8%. Moreover, in experiment [3], the insulin secretion stimulation is 1.9% (inactive). Besides, the viability decrease in experiment [4] was 18.7% (inactive). In addition, the tube area decrease in [5] is 22.2% (inactive). Moreover, the GLP1 secretion stimulation in experiment [6] was 5.7% (inactive). The inhibition of viability in experiment [7] is -3% (inactive). In addition, the viability decrease (inhibition) is -10.2% (inactive) in [8] and -4.9% (inactive) in [9]. Moreover, the inhibition in experiment [10] was 11.2% (inactive).

As to `CC[N+](C)(C)Cc1ccccc1Br`, in experiment [1], the parasite load remaining is 80.1% (inactive). Also, the viability in experiment [1] is 101%. The nuclear beta-catenin stimulation in [2] (at 10 µM) is -0.9% (inactive); in [2] (stimulation, at 2 µM) it was 0.3%. Further, the insulin secretion stimulation in [3] was 2.5% (inactive). Besides, in [4], the viability decrease was -18.7% (inactive). For the same molecule, in experiment [5], the tube area decrease was 10% (inactive). Further, the GLP1 secretion stimulation in experiment [6] was -3% (inactive). For the same molecule, the inhibition of viability in [7] was 27.2% (inactive). Moreover, the viability decrease (inhibition) in experiment [8] is -1.6% (active); in experiment [9], 10.8% (inactive). Further, in experiment [10], the inhibition was -1.68% (inactive).

On to `CC(N)CCCC(C)(C)O` (centres undefined), for which the parasite load remaining in experiment [1] is 31.8% (inactive) and 120% (inactive) and 114% (inactive). Besides, the viability in experiment [1] is 50.3% and 90.2% and 93.5%. For the same molecule, the nuclear beta-catenin stimulation in experiment [2] (at 10 µM) is 2.3% (inactive); in experiment [2] (stimulation, at 2 µM) it was 1.6%. Also, in experiment [3], the insulin secretion stimulation is 0.6% (inactive). Further, the viability decrease in experiment [4] is -36.1% (inactive). Moreover, the tube area decrease in experiment [5] is -13.2% (inactive). Further, the GLP1 secretion stimulation in experiment [6] was -1.9% (inactive). Also, the inhibition of viability in experiment [7] was -2.33% (inactive). Also, the viability decrease (inhibition) is 13% (inactive) in [8] and -0.1% (inactive) in experiment [9]. Also, the inhibition in [10] is -2.18% (inactive).

With `CC(C)NCC(O)c1ccc2ccccc2c1` (centres undefined), in [1], the parasite load remaining is 115% (inactive) and 166% (inactive) and 45.3% (inactive). For the same molecule, the viability in experiment [1] was 75% and 89% and 106%. In addition, the nuclear beta-catenin stimulation is 0.7% (inactive) in experiment [2] (at 10 µM) and -1.4% in experiment [2] (stimulation, at 2 µM). Moreover, the insulin secretion stimulation in [3] was 9.8% (inactive). Further, in experiment [4], the viability decrease is 6.6% (inactive). The tube area decrease in [5] was -11.2% (inactive). In addition, in experiment [6], the GLP1 secretion stimulation is 1.5% (inactive). Further, the inhibition of viability in experiment [7] was 26.4% (inactive). Also, the values for the viability decrease (inhibition) in experiment [8] and in [9] were 20.9% (inactive) and 19.4% (inactive), respectively. In [10], the inhibition is 8.21% (inactive).

For the molecule `O=C(O)c1ccccc1C(=O)Nc1ccc(S(=O)(=O)Nc2nccs2)cc1`, in experiment [1], the parasite load remaining is 89% (inactive) and 53.5% (inactive) and 22.8% (inactive). Also, the viability in experiment [1] is 103% and 81.4% and 87.5%. Moreover, the nuclear beta-catenin stimulation in experiment [2] (at 10 µM) was 0.8% (inactive); in experiment [2] (stimulation, at 2 µM), 0.7%. The insulin secretion stimulation in [3] is -2.1% (inactive). For the same molecule, in experiment [4], the viability decrease was -13.1% (inactive). Further, the tube area decrease in [5] is 3.3% (inactive). In addition, in experiment [6], the GLP1 secretion stimulation is 1.4% (inactive). Moreover, the inhibition of viability in [7] was -16.3% (inactive). Moreover, the figures for the viability decrease (inhibition) in experiment [8] and in experiment [9] were 20.3% (inactive) and -5.15% (inactive), respectively. Moreover, the inhibition in [10] was 5.34% (inactive).
